# TCR activator: Activators of T cell receptors: qHTS campaign; primary human leukocytes, anti-CD3, IL-2 HTRF, 48 h; Potency, µM (highest dose often 9.22 µM), actives largely listed as activators; 330,000 tested, under 10 active; AID 504894, 2011
#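 IL-2 release read by HTRF sandwich (Eu cryptate donor, d2 acceptor, 665 nm emission) after 48 hr exposure of primary human leukocytes to compound together with anti-CD3 beads in the absence of co-stimulatory signals.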
# AT treatment: qHTS Assay for Identifying a Potential Treatment of Ataxia-Telangiectasia. F2112 A-T fibroblasts, KAP-1 phosphorylation AlphaLISA; neocarzinostatin DNA damage 30 min before lysis. Potency, µM (highest dose often 57.5 µM), hits mostly activators. AID 485349, 2010. 0.19% of 320,000 active; also: nearly all actives have a fitted effect of over 45% in size
#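 ATM-like activity read as KAP-1 phosphorylation via AlphaLISA donor/acceptor antibody pairs after lysis and 6 hr at 25C. Cells were ATM-null patient fibroblasts (F2112, hTERT), dosed 60 min, then exposed to the DSB inducer NCS for 30 min.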
# CCT chaperon mod: High-Throughput Screening for Modulators of Cytosolic Chaperonin Activity | purified chaperonin ATPase assay, HTRF ADP detection, 30 min | activity change, % (concentration not given with the values), hits read low | 0.3% of 360,000 active | AID 651819, 2012; in the data active = activity change below about -30%
#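 Enzyme 40 or 20 nM (batch-dependent) in Tris pH 7.4/KCl/MgCl2/DTT; cpd 76 uM single point; ATP 10 uM; 30 min 37 °C; Transcreener ADP HTRF detection, 30 min RT; ratio 665/615.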
# Nrf2 block: Nrf2 qHTS screen for inhibitors | AID 504444, 2011 | A549 ARE-Fluc reporter, luciferase luminescence, 18-24 h | Potency, µM (doses to about 46 µM), hits mostly inhibitors | 2.1% of 360,000 active; also: nearly all actives have a fitted effect of over 60% in size
#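 Cells were seeded and rested 2 h, then exposed to compounds for 18-24 h. CellTiter-Fluor was read first as a viability measure. BugLite was added 15 min before the final luminescent read of ARE-luciferase activity in A549 cells.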
# Nrf2 activator: qHTS of Nrf2 Activators; Potency, µM (top dose mostly 46.1 µM), hits mostly activators; AID 624171, 2012; AREc32 ARE-luciferase reporter (MCF7-derived line), luminescence, 24 h; 0.31% of 410,000 active; also: nearly all actives have a fitted effect of over 65% in size
#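 AREc32_Fluc, 1000 cells/well, OPTI-MEM + 5% FBS, o/n 37 deg C 5% CO2; 23 nL cpd by pin tool, 24 hr; Steady-Glo 30 min RT, luminescence.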
# A549 tox: Nrf2 qHTS screen for inhibitors: counterscreen for cytotoxicity. A549 ARE-Fluc cells, CellTiter-Fluor viability, 18-24 h. Potency, µM (series often up to 46 µM), actives largely listed as inhibitors. 0.16% of 390,000 active. AID 504648, 2011
#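 A549 ARE_Fluc cells in 5% FBS OPTI-MEM were exposed to compounds in concentration-response for 18-24 h at 37 deg C. Viability was read by CellTiter-Fluor fluorescence (Ex 405/Em 525) after 30 min, before the luciferase read.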
# Hits are given with their value; i = inactive; ? = inconclusive; nt = no result given; [ ] = another dose, or the depositor's remark. Sampled rows, rich in hits. Any-hit rate of the full collection: about 2.6%. Unless noted, calls follow the shape of the dose curve; as a rule, active = well fitted curve in the direction sought with a large enough effect; inconclusive = small, poorly fitted or top-dose-only effect, or another doubt; inactive = no such curve, though single readings can be large; an effect the other way counts as inactive or inconclusive.
SMILES,TCR activator,AT treatment,CCT chaperon mod,Nrf2 block,Nrf2 activator,A549 tox
Cc1ccc(Cl)cc1N1CCN(C(=O)c2ccc3c(c2)N(Cc2ccc(F)cc2)CCS3)CC1,nt,nt,nt,i,i,i
COc1cc(C(=O)N/N=C(\Cc2ncc[nH]2)c2ccccc2)cc(OC)c1OC,i,i,i,15µM,i,?
CN(CC(=O)Nc1ccc(Cl)c(C(F)(F)F)c1)C(=O)c1ccc2c(c1)NC(=O)CS2,i,i,i,21µM,i,i
COc1ccc(OC)c(NC(=O)C(OC(=O)CNC(=O)c2ccccc2)c2ccccc2)c1 (stereo not given),nt,nt,nt,i,nt,i
CC(C)Cc1nnc(NC(=O)CCC(=O)N2CCN(c3ccc(Cl)cc3)CC2)s1,i,i,i,18µM,i,i
O=C(/C=C/c1ccccc1)NC(NC(=S)Nc1cccc(Cl)c1)C(Cl)(Cl)Cl (stereo not given),nt,i,i,7.3µM,i,?
O=C(COC(=O)c1cccc(OC(F)F)c1)NC1CCCC1,i,i,i,i,i,i
Cc1noc(C)c1COc1ccc(C(=O)N2CCN(c3cccc(Cl)c3)CC2)cc1,i,i,i,23µM,i,i
CC(=O)Nc1ccccc1-c1cccc2nccn12,nt,nt,i,nt,i,nt
CCc1ccc(NC(=O)Cn2c(=O)n(Cc3ccco3)c(=O)c3cccnc32)cc1,nt,nt,nt,i,i,i
O=C(CN1CC(=O)Oc2ccccc21)OCC(=O)c1ccccc1,i,i,i,i,?,?
O=C(CC1C[C@H](C(=O)N2CCCCC2)[C@@]2(CCc3ccccc3)c3[nH]c4ccccc4c3CCN2C1=O)NCc1ccco1 (stereo not given in full),i,i,i,?,i,i
CC(=O)C(Cl)C(=O)Nc1ccccc1 (stereo not given),i,?,i,?,i,i
O=C(NCCN1CCOCC1)c1ccc(S(=O)(=O)Nc2ccccc2)cc1,i,i,i,i,i,i
Cc1cccc(OCc2ccc(-c3nc(C#N)c(NCc4cccnc4)o3)o2)c1,nt,nt,nt,?,i,i
Cc1nc(NC(=O)CSc2ccccc2N)sc1C,i,i,i,i,i,i
Cc1cccc(-n2c(SCC(=O)N3CC(=O)Nc4ccccc43)nc3ccccc3c2=O)c1C,i,i,i,23µM,i,i
N/C(=N\OC(=O)/C=C/c1ccccc1)c1ccccc1,i,i,i,?,11.2µM,i
Cc1cccc(C)c1OCCCN1CCOCC1,i,i,i,i,i,i
O=C(Nc1ccccc1)N1CCN(c2nc(-c3ccccc3)ns2)CC1,i,i,i,23.1µM,i,i
Cc1ccc(NC(=O)CNc2cccc(Br)c2)cc1S(=O)(=O)N1CCOCC1,i,i,i,21µM,i,?
CCN(CC)CC(=O)N1N=C(c2cccs2)CC1c1ccco1 (stereo not given),i,i,i,i,i,i
CCC(=O)N1c2ccc(S(=O)(=O)NCCc3ccccc3)cc2CC1C (stereo not given),i,i,i,23.1µM,i,i
CCCOc1ccccc1C1NC(=O)NC(C)=C1C(=O)OCc1ccccc1 (stereo not given),i,i,i,10.3µM,i,?
CCc1cc2c(=O)c(-c3nc4ccccc4n3C)c(C)oc2c(CN(CC)CC)c1O,i,i,i,i,i,i
SMILES,TCR activator,AT treatment,CCT chaperon mod,Nrf2 block,Nrf2 activator,A549 tox
COCCCN1C(=O)C(=O)/C(=C(/O)c2ccc(S(=O)(=O)N3CCCCC3)cc2)C1c1cccc(OC)c1 (stereo not given),i,i,-84,i,i,i
Cn1c(=O)c(=O)n(C)c2cc(S(=O)(=O)N3CCC(Cc4ccccc4)CC3)ccc21,i,i,i,i,i,i
CCc1nnc(NC(=O)CCC(=O)N2CCN(c3ccccn3)CC2)s1,i,i,i,i,i,?
CCCCCn1c(=O)[nH]c2cc(C(=O)N3CCN(c4ccc(F)cc4)CC3)ccc2c1=O,i,nt,i,?,i,i
CC(C)(C)OC(=O)NCCCCCNC(=O)c1nc[nH]c1C(=O)NCCCCCNC(=O)OC(C)(C)C,i,i,i,13µM,i,i
O=C(Nc1cc2c(oc1=O)CCCC2=O)c1cccc(Cl)c1,i,i,i,i,11.2µM,i
CC(C)Cn1c(O)c(/C=C2\C=NN=C2c2ccccc2)sc1=S,i,31.6µM,i,?,i,?
COc1ccc(NC(=O)C2=C(C)Nc3nc(SCc4ccccc4C)nn3C2c2cc(OC)c(O)c(OC)c2)cc1 (stereo not given),nt,nt,nt,i,i,i
O=C(Nc1ccc(OC(F)(F)F)cc1)c1ccc2nccnc2c1,i,i,i,13µM,i,?
O=C1CCCC2=C1C1(CCS(=O)(=O)C1)N=C(Nc1nc3ccccc3o1)N2 (stereo not given),nt,nt,nt,?,nt,i
N#Cc1cc2sc3nnc(-c4ccncc4)n3c2cc1C#N,i,i,i,6.51µM,?,i
COc1cc(C(C)=O)ccc1OCC(=O)Nc1ccc(Cl)c(S(=O)(=O)N2CCOCC2)c1,i,i,-98.1,?,i,i
CC1(C)O[C@@H]2C[C@H]3[C@@H]4C[C@H](F)C5=CC(=O)CC[C@]5(C)[C@H]4[C@@H](O)C[C@]3(C)[C@]2(C(=O)CO)O1,i,i,i,?,i,i
Nc1ccc(C(=O)c2cccs2)cc1[N+](=O)[O-],i,i[11.5 µM],i,?,i,i
COc1ccc(CCNC(=O)CCc2c(C)nc3cc(-c4ccccc4OC)nn3c2C)c(OC)c1,nt,nt,nt,23µM,i,i
Oc1ccccc1-c1nc(NCc2cccnc2)c2ccccc2n1,i,i,i,11.6µM,i,?
O=C(Nc1ccccc1Cl)N1CCN(c2ccc3nnc(-c4ccc(F)cc4)n3n2)CC1,i,i,i,?,i,i
COc1ccc(C(=O)NC2CCCc3c2cnn3-c2ccc(C)c(C)c2)c(OC)c1OC (stereo not given),i,i,i,13µM,i,i
CCc1ccc(OCC(=O)NCC(c2ccc(Cl)cc2)N2CCOCC2)cc1 (stereo not given),nt,nt,nt,?,i,i
N=c1c2ccccc2nnn1-c1ccccc1[N+](=O)[O-],i,nt,i,i,14µM,i
O=C(/C=C/Nc1ccc(F)cc1F)c1ccco1,i,i,i,?,6.3µM,?
COCCNC(=O)c1ccc(-n2c(-c3ccccc3)cc3c2CCCCC3)cc1,nt,nt,nt,?,15.8µM,i
Cc1cccc(CN2CCN([C@@H]3CS(=O)(=O)N[C@H]3COCc3ccccc3)CC2)c1,nt,nt,i,nt,i,nt
Cc1cccc(Cn2cc(C(=O)c3ccccc3)c(=O)c3cc4c(cc32)OCO4)c1,nt,nt,nt,?,i,i
CN1N/C(=C\c2ccccc2)N=C2C(=O)N(C)C(=O)N=C21,nt,nt,nt,?,nt,5.8µM

# Screening results (PubChem BioAssay)
